Experimental findings from the supplement of paper PMC6555819 are described below.

The subject of one test is PPARg DBDmut IVT, anti-PPARg (DBD mutation: PPARg1 K132A/R137A, NR concentration 270 nM). Nature of the test: PBM binding z-score (relative to random genomic background probes); higher = stronger binding; sequences stand for … in GC…GCGATTGACAGCGTAGAATGAAGG
The gist of the method: (§1)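 Regression normalization was applied to scanned fluorescence from custom Agilent 4×180K protein-binding microarrays. Before scanning, arrays were incubated 1 h with ligand-free nuclear receptor dimers, and binding was detected with antibodies against each partner (one per run). Binding z-scores use the random background probes as reference.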
CCTAGCAGGCCAATCTGGGTGACTCAAGGCTTGA came in with a PBM binding z-score of -0.739.

CGAACTAGGTCAGAACTGGACAGTGAAGGATGAT yielded a PBM binding z-score of 3.66.

In turn, GGAACGAGGGCATTCGAGTTGATGGCATGGCGAT gave a PBM binding z-score of -0.554.

As to TCAGACAGGTGAAGGTAACTCCGGTACGCAGTCG, the PBM binding z-score is -0.342.

On to CGTCCCAGGTCAATGCTAGGTCAGTGAAAGCATT, for which the PBM binding z-score was -0.875.

TCATATAGGTAAACAGGTGGAAGTCCGTAAGTTA: the PBM binding z-score amounted to 0.82.

Sequence CCAGACAGGTGAAAGGTAACCCAGTCTGGTACGC returned a PBM binding z-score of -0.209.

In the case of CTACCAAGCTGAACAAGGTCGTTGATTACTATTC, the PBM binding z-score is 0.158.

As for GGAACGAGGGCGTTCGAGTTGATAGCATGGCGAT, the PBM binding z-score is -0.922.

CAGCCTAGGTCTGGGCCAGTATAGGAGGAACGTT: the PBM binding z-score was -1.97.

GGAGACAGGTGAAACGCAGGTAACTCAGGGTGGC displayed a PBM binding z-score of -0.98.

Consider TAGCCTAGGTCATGGGCCGGTATACCACGCGAAC, for which the PBM binding z-score was -0.404.

In turn, CAAACTCGGTCACAGAGGTCAAAGTCCGTGCGTA gave a PBM binding z-score of 1.84.

CCTACTGCGCCACGAAAGGTCATTGATTCAGTGA showed a PBM binding z-score of 0.0242.

In the case of GCGTACGGGTCAAAGGTTATAGCATGAATAGAAT, the PBM binding z-score was 2.

Turning to CCATACGGGTCACGAGGTTATAGCACGACGAGCG, the PBM binding z-score worked out at 0.373.

Turning to TCATATAGGTAAATGCTAGGTGAAATTCCGATCT, the PBM binding z-score came to 1.13.

CGAACGAGGGGATGAGTTGATAGCAAATGCCGAT came in with a PBM binding z-score of 0.151.

In turn, GCATATAGGTGATACAAGGTGAAAGTCCGATTGT returned a PBM binding z-score of 0.787.

With CCGACTGCGGCAAAGGTTACCATACTCAGTACGA, the PBM binding z-score came out at 0.245.

Sequence ACTATTAGTTGTGACGAGGGCAACCGATAGGTTG gave a PBM binding z-score of 1.19.

As for TCGAGTAGGTTACCAATGGGGCATTCCGCTTTCT, the PBM binding z-score was -0.0752.

On to CGAACTAGGTCCTCCAGGACAGTGAATACATTGA, for which the PBM binding z-score was -0.00333.

In turn, TCAAGTAGGTTACCAATGGGGCATTCAGCTTTCT came in with a PBM binding z-score of -0.182.

The sequence GCTGTTAGGTCAACTGATGGTCAGCTAAAGCTCG had a PBM binding z-score of 0.227.

TCATATAGGTAAACAGGTGCAAGTCCGTAAGTTA showed a PBM binding z-score of 1.48.

As for TCTTGTAGATCAATAGAGGATAAGAAAGTGCGCT, the PBM binding z-score is 1.05.

In the case of TTACCAGGGTGAAGGTCGTTGATCCCTCTGTAGA, the PBM binding z-score is -0.0741.

In turn, GCTAGCAGGCCATTTTGGTCACTCAATGACGGGC returned a PBM binding z-score of -1.4.

In the case of CGTCCAAGGTCAATGCTAGGTCAGTGTAAGCATT, the PBM binding z-score is -0.396.

Take TATACAGCGTCAAAGGCCAGAGTACGAATGTCGA: the PBM binding z-score is 0.515.

For the sequence ATCTCGAGGTAAAGTTCAGTGAAAGATCGATAGA, the PBM binding z-score is 0.574.

On to CATACAGGGTCAGCTAGGCCAGTGTAGGGACGGC, for which the PBM binding z-score came to 0.349.

For the sequence ATATGTAGGTTATCGCGTCATTCAGTTTGCGCAT, the PBM binding z-score was 2.41.

As to CCGACTGGGGTAAAGGTTACCATACTCAGTACGA, the PBM binding z-score came out at 0.0634.

TAGCCTAGGTCATGCGGGCCAGGATAGTGTCGGC displayed a PBM binding z-score of -0.781.

CCTAGTAGGTCAAGGTCACACACGCTATAGGTAC: the PBM binding z-score was 0.61.

As for TCGAGTAGGTTACCATTGGGGCATTCAGCTTTCT, the PBM binding z-score is -0.763.

With TTACCAAGGTGGGCTGAGGTCGTTGATCCAACTC, the PBM binding z-score was -0.213.

As to AGAATGACGTTATACGTAGATCAGGGAAGAAAGT, the PBM binding z-score came to 1.24.

The next test relates to PPARg homodimer (NR concentration 180 nM). The test is described as above. The gist of the method: as §1
In the case of CCTAGCAGGCCAATCTGGGTGACTCAAGGCTTGA, the PBM binding z-score was -0.0827.

Consider CGAACTAGGTCAGAACTGGACAGTGAAGGATGAT, for which the PBM binding z-score came out at 1.37.

Take GGAACGAGGGCATTCGAGTTGATGGCATGGCGAT: the PBM binding z-score is -0.644.

TCAGACAGGTGAAGGTAACTCCGGTACGCAGTCG: the PBM binding z-score is 0.498.

The sequence CGTCCCAGGTCAATGCTAGGTCAGTGAAAGCATT had a PBM binding z-score of 3.66.

In turn, TCATATAGGTAAACAGGTGGAAGTCCGTAAGTTA had a PBM binding z-score of 1.12.

Take CCAGACAGGTGAAAGGTAACCCAGTCTGGTACGC: the PBM binding z-score turned out to be 0.618.

CTACCAAGCTGAACAAGGTCGTTGATTACTATTC had a PBM binding z-score of 0.308.

As for GGAACGAGGGCGTTCGAGTTGATAGCATGGCGAT, the PBM binding z-score was -0.718.

CAGCCTAGGTCTGGGCCAGTATAGGAGGAACGTT gave a PBM binding z-score of -0.842.

For GGAGACAGGTGAAACGCAGGTAACTCAGGGTGGC, the PBM binding z-score was -0.102.

On to TAGCCTAGGTCATGGGCCGGTATACCACGCGAAC, for which the PBM binding z-score came out at 1.23.

Sequence CAAACTCGGTCACAGAGGTCAAAGTCCGTGCGTA came in with a PBM binding z-score of 5.93.

CCTACTGCGCCACGAAAGGTCATTGATTCAGTGA registered a PBM binding z-score of 4.6.

GCGTACGGGTCAAAGGTTATAGCATGAATAGAAT had a PBM binding z-score of 4.07.

As for CCATACGGGTCACGAGGTTATAGCACGACGAGCG, the PBM binding z-score came to 2.89.

In turn, TCATATAGGTAAATGCTAGGTGAAATTCCGATCT yielded a PBM binding z-score of 1.04.

Turning to CGAACGAGGGGATGAGTTGATAGCAAATGCCGAT, the PBM binding z-score was found to be 0.0087.

As for GCATATAGGTGATACAAGGTGAAAGTCCGATTGT, the PBM binding z-score stood at 0.568.

With CCGACTGCGGCAAAGGTTACCATACTCAGTACGA, the PBM binding z-score was 0.843.

Sequence ACTATTAGTTGTGACGAGGGCAACCGATAGGTTG yielded a PBM binding z-score of 0.35.

In turn, TCGAGTAGGTTACCAATGGGGCATTCCGCTTTCT showed a PBM binding z-score of -0.326.

Turning to CGAACTAGGTCCTCCAGGACAGTGAATACATTGA, the PBM binding z-score is -0.188.

TCAAGTAGGTTACCAATGGGGCATTCAGCTTTCT returned a PBM binding z-score of 0.999.

For GCTGTTAGGTCAACTGATGGTCAGCTAAAGCTCG, the PBM binding z-score is 3.51.

For the sequence TCATATAGGTAAACAGGTGCAAGTCCGTAAGTTA, the PBM binding z-score came to 1.13.

TCTTGTAGATCAATAGAGGATAAGAAAGTGCGCT had a PBM binding z-score of 0.615.

In turn, TTACCAGGGTGAAGGTCGTTGATCCCTCTGTAGA had a PBM binding z-score of 1.08.

The sequence GCTAGCAGGCCATTTTGGTCACTCAATGACGGGC showed a PBM binding z-score of -1.14.

Consider CGTCCAAGGTCAATGCTAGGTCAGTGTAAGCATT, for which the PBM binding z-score was found to be 6.64.

Sequence TATACAGCGTCAAAGGCCAGAGTACGAATGTCGA showed a PBM binding z-score of -0.844.

With ATCTCGAGGTAAAGTTCAGTGAAAGATCGATAGA, the PBM binding z-score worked out at 1.21.

With CATACAGGGTCAGCTAGGCCAGTGTAGGGACGGC, the PBM binding z-score was 1.32.

Consider ATATGTAGGTTATCGCGTCATTCAGTTTGCGCAT, for which the PBM binding z-score stood at 0.975.

Regarding CCGACTGGGGTAAAGGTTACCATACTCAGTACGA, the PBM binding z-score was determined as 1.25.

TAGCCTAGGTCATGCGGGCCAGGATAGTGTCGGC: the PBM binding z-score was determined as 0.191.

On to CCTAGTAGGTCAAGGTCACACACGCTATAGGTAC, for which the PBM binding z-score was 3.98.

TCGAGTAGGTTACCATTGGGGCATTCAGCTTTCT had a PBM binding z-score of -0.00669.

As to TTACCAAGGTGGGCTGAGGTCGTTGATCCAACTC, the PBM binding z-score is -0.101.

Regarding AGAATGACGTTATACGTAGATCAGGGAAGAAAGT, the PBM binding z-score was -0.321.
